In PubChem BioAssay AID504466 (National Center for Advancing Translational Sciences (NCATS), 2011):
In all, about 330,000 compounds went through this assay and about 4,200 (1.3%) were called active. A call without a number means that no potency is given here. About 6% were inconclusive and are not listed. The sample holds actives, similar compounds and a random draw of the others, so the mix is not that of the screen. A number with no mark means an inactive call. The call rests on the fitted dose curve; in most records, active means well fitted activation curve with a large enough effect; inconclusive means small, poorly fitted or top-dose-only effect; inactive means no such curve, though single readings can be large or run the other way.

assay: qHTS screen for small molecules that induce genotoxicity in human embryonic kidney (HEK293T) cells expressing luciferase-tagged ELG1; conditions: HEK293T ELG1-luciferase reporter, luminescence, 16 h; series mostly up to 46 µM; further: nearly all actives have a fitted effect of over 60% in size
Method in brief: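 Genotoxic stress is detected as increased luminescence from luciferase-tagged ELG1 in HEK293T cells, measured with ONE-Glo after a 16 hr treatment at 37 °C.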
Potency means the concentration at half of the fitted maximal effect.

Structure (SMILES) | Potency | activity change, positive = activation
COc1ccc(CNC(=O)C[C@H]2C[C@H](C(=O)N3CCOCC3)[C@@]3(C)c4[nH]c5cc(CCC(=O)N(C)C)ccc5c4CCN3C2=O)cc1OC | inactive | –
CN(Cc1cccnc1)C(=O)c1cc(COc2ccc3ncccc3c2)on1 | inactive | –
C[C@H](CO)N1C[C@H](C)[C@H](CN(C)C(=O)Nc2ccc(C(F)(F)F)cc2)Oc2c(NC(=O)c3ccncc3)cccc2C1=O | inactive | –
CC(C)c1nc2cc(C(=O)NC(C)c3cnn(C)c3)ccc2o1 (stereo unspecified) | inactive | –
Cc1cccc(S(=O)(=O)CC(=O)Nc2nc(-c3ccccc3)cs2)c1 | inactive | –
O=C(COC(=O)COc1ccccc1F)Nc1cccc(S(=O)(=O)N2CCCCC2)c1 | inactive | –
CCOC(=O)CSc1nnc(-c2ccc([N+](=O)[O-])cc2)o1 | inactive | –
CCN(C(=O)CSc1nnc2ccccn12)C1CCS(=O)(=O)C1 (stereo unspecified) | inactive | –
Cc1ccc(-n2nc3cc(Cl)c(NC(=O)c4ccco4)cc3n2)cc1 | 11.6 µM (active) | –
Cc1occc1C(=O)Nc1cccc(S(=O)(=O)N2CCOCC2)c1 | inactive | –
O=C(Nc1ccn(Cc2ccccc2)n1)c1cccc(F)c1 | 23.1 µM (active) | –
COc1cccc(-c2nc3cc(C)ccc3o2)c1 | 1.3 µM (active) | –
CC[C@]12c3[nH]c4cc(CCC(=O)N(C)C)ccc4c3CCN1C(=O)[C@@H](CC(=O)NCC13CC4CC(CC(C4)C1)C3)C[C@@H]2C(=O)N1CCN(C(=O)C2CC2)CC1 | inactive | –
Cc1nc(NC(=O)c2ccc3c(c2)OCCO3)ccc1Br | inactive | –
COc1ccc(-c2c(C#Cc3ccsc3)c3cc(-c4ccc(CN5CCOCC5)cc4)ccc3n2C)cc1 | inactive | –
COc1cc(NC(=O)COC(=O)c2cc(S(=O)(=O)N3CCOCC3)ccc2F)cc(OC)c1 | inactive | –
COc1ccc(NC(=O)CCCC2CCCCC2)c(OC)c1 | 18.3 µM (active) | –
O=C(CCc1ccc(S(=O)(=O)N2CCOCC2)cc1)OCC(=O)c1ccc(Br)cc1 | inactive | –
CCCSc1nc2sc3c(c2c(=O)n1-c1ccc(OC)cc1)CCN(C)C3 | inactive | –
Cc1cc(C(=O)COc2ccccc2Cl)c(C)n1C1CC1 | inactive | –
O=C(Nc1ncccc1O)c1ccc(S(=O)(=O)N2CCCC2)cc1 | inactive | –

Structure (SMILES) | Potency | activity change, positive = activation
Cc1ccc(N/C=C/C(=O)c2ccccc2)cc1C | 0.92 µM (active) | –
O=C(NC(=S)Nc1ccc(Br)cc1F)C1CCCCC1 | inactive | –
C=CCN(C(=O)Nc1ccc2c(c1)nc(C)n2C)c1ccccc1 | inactive | –
COc1cccc(C(=O)NCCSc2ccc(Br)cc2)c1 | inactive | –
CC(=O)C1(C)N(O)C(C)(C)C(c2cccs2)=[N+]1[O-] (stereo unspecified) | 0.082 µM (active) | –
COc1cccc(OCC(=O)Nc2ccccc2C(N)=O)c1 | 5.17 µM (active) | –
Cc1cc(N=Nc2ccc3ccccc3c2)ccc1O | 7.3 µM (active) | –
CCn1c(SCC(=O)Nc2ccc3c(c2)OCCO3)nnc1C(C)C | inactive | –
O=C(COC(=O)c1cccnc1Cl)Nc1ccc(S(=O)(=O)N2CCOCC2)cc1 | inactive | –
O=C(CSc1ncn[nH]1)Nc1ccc(Br)cc1Br | inactive | –
O=C(Nc1cccc(S(=O)(=O)NC2=NCCC2)c1)c1ccc(F)cc1F | inactive | –
Cc1ccc(S(=O)(=O)Nc2ccc(F)c(S(=O)(=O)N3CCOCC3)c2)cc1 | inactive | –
COc1ccc(N=C(C)c2sc3ccccc3c2O)cc1 | 2.31 µM (active) | –
O=C(COc1cccnc1[N+](=O)[O-])Nc1ccc(Cl)cc1F | inactive | –
Cc1ccc(C(=O)NCCNC(=O)c2cnccn2)cc1 | inactive | –
CCN([C@H](CO)C(C)C)S(=O)(=O)c1ccccc1Br | inactive | –
CC(C)(C)OC(=O)N/N=C/c1ccc(C(=O)O)cc1 | inactive | –
CCn1c(SCC(=O)Nc2ccc3c(c2)OCCO3)nnc1-c1ccncc1 | inactive | –
O=C(NCCCN1CCOCC1)c1cn(-c2ccccc2)nc1-c1ccc(F)cc1 | inactive | –
Cc1nc2cc(NCc3cccs3)ccc2n1C | inactive | –
COC(=O)[C@]1(Cc2ccccc2)N[C@H](CN(C)S(=O)(=O)c2ccc(OC(F)(F)F)cc2)[C@@H]2C(=O)N(C)C(=O)[C@@H]21 | inactive | –

Structure (SMILES) | Potency | activity change, positive = activation
Cc1cc(Cl)c(S(=O)(=O)N(C)C)cc1OCC(N)=O | inactive | –
COc1cc(OC)cc(C(=O)NC(C(=O)N2CCC2)C(C)C)c1 (stereo unspecified) | inactive | –
CCCC(=O)N(CCN1CCOCC1)c1nc2ccc(OCC)cc2s1 | – | 0.969% [at 9.26 µM]
c1ccc(Nc2nc(-c3ccncc3)cs2)nc1 | 1.46 µM (active) | –
COc1ccc(Nc2nc(-c3ccccc3)cs2)cc1 | 0.58 µM (active) | –
O=C(CCNC(=O)c1ccccc1)NN=Cc1ccc(Br)o1 | inactive | –
COc1ccc(-c2noc(CN(C)S(=O)(=O)c3ccc(C)cc3)n2)cc1 | inactive | –
Cc1ccccc1-n1c(C)cc(/C=C2\NC(=O)NC2=O)c1C | 14.6 µM (active) | –
Cc1cccc(NC(=O)CN2C(=O)c3ccccc3C2=O)c1C | inactive | –
CC[C@@H](C)[C@@H]1CN([C@@H](C)CN2CCC[C@H]2CN2C(N)=NC[C@H]2C(C)C)C(=N)N1CCc1ccc(Cl)c(Cl)c1 | inactive | –
COc1ccc(S(=O)(=O)N(C)C[C@H]2Oc3c(NC(=O)Nc4ccc5c(c4)OCO5)cccc3C(=O)N([C@H](C)CO)C[C@@H]2C)cc1 | inactive | –
CC(Oc1ccc2c(-c3ccccc3)cc(=O)oc2c1)C(=O)NC(Cc1c[nH]c2ccccc12)C(=O)O (stereo unspecified) | inactive | –
CCOC(=O)CCCCCC(=O)Nc1ccc2c(c1)CC(=O)N([C@@H](C)CO)C[C@H](C)[C@@H](CN(C)Cc1ccccc1)O2 | inactive | –
CN1CN(C)c2ccc([N+](=O)[O-])c3cccc1c23 | inactive | –
Cc1ccc(C(=O)OCc2nc(N)nc(Nc3ccccc3C)n2)cc1 | inactive | –
Cc1ccc(NC(=O)c2cc(-c3ccccc3O)n[nH]2)cc1C | inactive | –
C[C@H](CO)N1C[C@H](C)[C@@H](CN(C)S(=O)(=O)c2ccc(F)cc2)Oc2c(NC(=O)Nc3ccccc3)cccc2C1=O | inactive | –
CCn1c(SCC(=O)NCC2CCCO2)nc2ccccc21 (stereo unspecified) | inactive | –
CCCc1cc(C(=O)Nc2ccc(C(=O)OC)cc2)cs1 | inactive | –
